Results on 20 molecules are retold here after PubChem BioAssay (NCATS).

Experiment [1] deals with Thyroid hormone receptor beta (Homo sapiens) (UniProt P10828). In words: qHTS assay for small molecule agonists of thyroid hormone receptor beta signaling (AID 588545). In short, it runs like this:
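Agonist-mode beta-lactamase reporter assay, HEK 293 cells, 2% charcoal/dextran FBS; cells plated 4 hrs, compound 18 hrs at 37 C, CCF4 2 hrs RT. Normalized to 10 nM T3 (100%) and DMSO (0%); Hill fit gives EC50, efficacy.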
For orientation: qHTS replaces the single test concentration by a dilution series.

Experiment [2] can be described thus: qHTS assay for small molecule agonists of retinoid X receptor alpha signaling (AID 588544). As to conditions: HEK293T RXRa-UAS-bla, beta-lactamase reporter, 18 h; 530 nm emission.
The target in experiment [3] is Retinoic acid receptor RXR-alpha (Homo sapiens) (UniProt P19793). The experiment is described as above.
Experiment [4] can be described thus: qHTS assay for small molecule antagonists of retinoid X receptor alpha signaling (AID 588546; active = well fitted inhibition curve with a large enough effect in the signal ratio, with a control signal flat, not every such curve was filed as active; the % refers to the signal ratio;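 note: cells stimulated with 9-cis-retinoic acid as agonist; % is set by controls: 0 for no effect and ±100 for the full control effect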). The note with it: HEK293T RXRa-UAS-bla, beta-lactamase ratio, antagonist mode; measured here: W530 green channel, cytotoxicity proxy. The method in brief: (§1)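 Beta-lactamase reporter inhibition, read as CCF4 fluorescence ratio (ex 405, em 460/530 nm) after 2 h at RT. HEK293T UAS-bla cells, 2500/well, were stimulated with 9-cis-RA at 500 or 100 nM final alongside test compound for 18 h at 37 C.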

Experiment [5] deals with Retinoic acid receptor RXR-alpha (Homo sapiens) (UniProt P19793). The description is as above. The note with it: HEK293T RXRa-UAS-bla, beta-lactamase ratio, antagonist mode. The method in brief:
as §1

The target of experiment [6] is Thyroid hormone receptor beta (Homo sapiens) (UniProt P10828). In words: qHTS assay for small molecule antagonists of thyroid hormone receptor beta signaling (AID 588547; active = well fitted inhibition curve with a large enough effect in the signal ratio, with a control signal flat, not every such curve was filed as active; the % refers to the signal ratio;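 note: cells stimulated with 0.4 nM T3 agonist during compound exposure; series mostly up to about 77 µM; % is set by controls: 0 for no effect and ±100 for the full control effect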). As to conditions: TR-UAS-bla HEK293, beta-lactamase ratio, antagonist mode, 18 h. In short, it runs like this: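 TR-UAS-bla GripTite HEK293 cells in 2% charcoal/dextran FBS medium; compounds 0.59 nM to 92 uM with T3 at 0.4nM final, 18 h at 37 C. Beta-lactamase read by CCF4 fluorescence (460/530 nm); Hill fits gave IC50 and efficacy.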

Experiment [7] deals with Voltage-gated inwardly rectifying potassium channel KCNH2 (Homo sapiens) (UniProt Q12809). In words: qHTS Assay for Small Molecule Inhibitors of the Human hERG Channel Activity (AID 588834; active = well fitted inhibition curve with a large enough effect;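 note: lower thallium flux fluorescence means stronger hERG block; nearly all actives have a fitted effect of over 50% in size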; note: potency is the fitted concentration of half-maximal effect). The method in brief: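 Homogeneous FluxOR thallium flux assay using hERG-expressing U2OS cells (BacMam). Compound treatment about 10 minutes preceded stimulation; reduced fluorescence taken as channel block.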

Experiment [8] concerns the target Vitamin D3 receptor (Homo sapiens) (UniProt P11473). As to the kind of experiment: qHTS assay for small molecule antagonists of vitamin D receptor signaling (AID 588541).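 Note: receptor activated by calcitriol during compound treatment; series mostly up to about 77 µM; % is set by controls: 0 for no effect and ±100 for the full control effect.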 In short, it runs like this:
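VDR-UAS-bla HEK293T cells in 2% charcoal-stripped FBS were stimulated with 1-alpha,25-dihydroxyvitamin D3 (3 nM final) plus compound for 16 h at 37 C. The beta-lactamase CCF4 readout was normalized to 50 nM agonist and DMSO, and Hill fits gave IC50.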

Experiment [9] shares this target. In words: qHTS assay for small molecule agonists of vitamin D receptor signaling (AID 588543).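 Note: 0% = DMSO basal and 100% = reference agonist control.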 The method in brief:
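Measured: β-lactamase reporter activity (CCF4, 405 nm excitation, 460/530 nm emission) in HEK293T VDR-UAS-bla cells after 16 h compound exposure at 37 °C. Normalization against 50 nM 1α,25-dihydroxyvitamin D3 and DMSO; Hill-fit EC50.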

The target of experiment [10] is Luciferin 4-monooxygenase (Photinus pyralis) (UniProt P08659). As to the kind of experiment: Biochemical firefly luciferase enzyme assay for NPC (AID 624030; active = well fitted inhibition curve with a large enough effect;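 note: purified P. pyralis luciferase at 10 nM with luciferin and ATP substrate; series mostly up to about 59 µM; 0% = DMSO and -100% = full luciferase inhibition by PTC124 control; nearly all actives have a fitted effect of over 70% in size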). The method in brief:
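Purified P. pyralis luciferase at 10 nM in 50 mM Tris Acetate (final), luminescence read within 5 minutes of enzyme addition to compounds. Activity normalised to PTC124 versus DMSO; concentration-response curves classed by r2, magnitude and activity.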

Several values for one entry are separate records, joined by “and”; a condition that tells them apart may be missing. Equal values may be shown once. Inconclusive results are not listed. Activity calls are given as the source filed them. Unless noted, calls come from the whole dose curve. Peptide text beside a SMILES is read from it.

Chain of Vitamin D3 receptor (Homo sapiens) (P11473 whole entry, looked up): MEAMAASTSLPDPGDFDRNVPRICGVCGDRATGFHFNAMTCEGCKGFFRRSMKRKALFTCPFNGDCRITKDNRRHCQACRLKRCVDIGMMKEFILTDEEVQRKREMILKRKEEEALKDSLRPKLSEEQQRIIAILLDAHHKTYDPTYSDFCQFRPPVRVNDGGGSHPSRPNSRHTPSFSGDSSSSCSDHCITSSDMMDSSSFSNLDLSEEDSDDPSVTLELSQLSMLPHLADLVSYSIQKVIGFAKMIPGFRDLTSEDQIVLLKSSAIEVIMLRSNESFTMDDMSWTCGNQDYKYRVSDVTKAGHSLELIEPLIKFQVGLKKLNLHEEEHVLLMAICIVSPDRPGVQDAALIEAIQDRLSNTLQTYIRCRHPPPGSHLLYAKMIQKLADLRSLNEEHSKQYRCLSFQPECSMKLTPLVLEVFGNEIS
Chain of Luciferin 4-monooxygenase (Photinus pyralis) (P08659 whole entry, looked up): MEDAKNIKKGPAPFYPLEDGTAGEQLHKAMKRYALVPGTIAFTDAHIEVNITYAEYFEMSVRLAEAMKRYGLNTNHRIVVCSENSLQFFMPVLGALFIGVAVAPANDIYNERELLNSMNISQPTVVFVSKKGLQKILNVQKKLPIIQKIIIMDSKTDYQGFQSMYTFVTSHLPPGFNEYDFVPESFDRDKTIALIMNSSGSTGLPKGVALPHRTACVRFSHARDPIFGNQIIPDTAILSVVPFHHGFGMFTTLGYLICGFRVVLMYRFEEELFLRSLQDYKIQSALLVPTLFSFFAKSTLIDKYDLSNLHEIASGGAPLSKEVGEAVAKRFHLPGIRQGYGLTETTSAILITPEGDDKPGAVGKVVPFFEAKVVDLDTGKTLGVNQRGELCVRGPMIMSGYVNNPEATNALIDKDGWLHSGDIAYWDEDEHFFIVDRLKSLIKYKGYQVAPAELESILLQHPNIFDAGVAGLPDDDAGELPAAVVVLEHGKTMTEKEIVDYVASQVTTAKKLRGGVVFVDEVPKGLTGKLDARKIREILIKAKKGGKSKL
Chain of Voltage-gated inwardly rectifying potassium channel KCNH2 (Homo sapiens) (Q12809 whole entry, looked up): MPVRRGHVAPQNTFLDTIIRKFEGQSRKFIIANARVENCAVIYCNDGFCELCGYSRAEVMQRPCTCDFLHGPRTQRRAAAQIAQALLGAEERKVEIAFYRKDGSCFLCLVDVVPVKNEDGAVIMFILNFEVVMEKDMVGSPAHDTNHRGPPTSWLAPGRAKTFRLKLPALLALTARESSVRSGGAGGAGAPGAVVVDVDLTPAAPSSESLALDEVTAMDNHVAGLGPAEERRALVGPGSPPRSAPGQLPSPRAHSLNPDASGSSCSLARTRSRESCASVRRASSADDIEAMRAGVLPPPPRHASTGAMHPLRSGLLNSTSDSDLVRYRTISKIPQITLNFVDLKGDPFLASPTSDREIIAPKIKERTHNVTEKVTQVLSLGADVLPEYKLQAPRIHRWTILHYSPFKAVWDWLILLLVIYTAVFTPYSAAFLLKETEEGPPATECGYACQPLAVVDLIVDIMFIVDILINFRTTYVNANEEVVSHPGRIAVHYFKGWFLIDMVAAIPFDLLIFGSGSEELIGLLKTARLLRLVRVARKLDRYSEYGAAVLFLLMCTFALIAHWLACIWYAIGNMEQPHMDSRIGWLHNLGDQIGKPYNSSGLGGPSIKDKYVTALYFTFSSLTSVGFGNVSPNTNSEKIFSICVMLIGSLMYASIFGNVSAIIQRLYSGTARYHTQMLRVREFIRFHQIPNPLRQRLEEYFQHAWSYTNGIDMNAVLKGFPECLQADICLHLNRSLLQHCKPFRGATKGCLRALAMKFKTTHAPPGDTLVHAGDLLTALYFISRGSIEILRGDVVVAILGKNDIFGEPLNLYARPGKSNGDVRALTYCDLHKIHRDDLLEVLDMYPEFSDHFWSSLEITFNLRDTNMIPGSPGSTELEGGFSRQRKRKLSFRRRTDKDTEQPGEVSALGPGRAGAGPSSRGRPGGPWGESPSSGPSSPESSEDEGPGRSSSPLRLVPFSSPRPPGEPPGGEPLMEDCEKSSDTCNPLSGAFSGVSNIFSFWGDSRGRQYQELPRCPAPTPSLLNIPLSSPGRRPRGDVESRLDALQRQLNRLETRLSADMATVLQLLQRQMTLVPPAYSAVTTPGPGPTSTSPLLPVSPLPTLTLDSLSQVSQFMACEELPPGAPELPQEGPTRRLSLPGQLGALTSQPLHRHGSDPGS
Chain of Thyroid hormone receptor beta (Homo sapiens) (P10828 whole entry, looked up): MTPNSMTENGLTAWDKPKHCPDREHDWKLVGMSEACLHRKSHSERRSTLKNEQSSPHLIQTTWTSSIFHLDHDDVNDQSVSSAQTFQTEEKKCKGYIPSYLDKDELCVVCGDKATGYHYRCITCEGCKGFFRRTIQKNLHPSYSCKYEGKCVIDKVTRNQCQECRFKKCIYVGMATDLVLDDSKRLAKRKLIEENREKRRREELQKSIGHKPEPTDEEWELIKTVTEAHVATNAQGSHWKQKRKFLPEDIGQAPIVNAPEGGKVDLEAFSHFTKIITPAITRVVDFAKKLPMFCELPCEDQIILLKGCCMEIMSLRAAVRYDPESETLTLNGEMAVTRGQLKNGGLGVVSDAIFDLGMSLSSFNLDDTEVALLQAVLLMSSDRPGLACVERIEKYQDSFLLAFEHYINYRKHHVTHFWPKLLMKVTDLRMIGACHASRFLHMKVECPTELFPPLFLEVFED
Chain of Retinoic acid receptor RXR-alpha (Homo sapiens) (P19793 whole entry, looked up): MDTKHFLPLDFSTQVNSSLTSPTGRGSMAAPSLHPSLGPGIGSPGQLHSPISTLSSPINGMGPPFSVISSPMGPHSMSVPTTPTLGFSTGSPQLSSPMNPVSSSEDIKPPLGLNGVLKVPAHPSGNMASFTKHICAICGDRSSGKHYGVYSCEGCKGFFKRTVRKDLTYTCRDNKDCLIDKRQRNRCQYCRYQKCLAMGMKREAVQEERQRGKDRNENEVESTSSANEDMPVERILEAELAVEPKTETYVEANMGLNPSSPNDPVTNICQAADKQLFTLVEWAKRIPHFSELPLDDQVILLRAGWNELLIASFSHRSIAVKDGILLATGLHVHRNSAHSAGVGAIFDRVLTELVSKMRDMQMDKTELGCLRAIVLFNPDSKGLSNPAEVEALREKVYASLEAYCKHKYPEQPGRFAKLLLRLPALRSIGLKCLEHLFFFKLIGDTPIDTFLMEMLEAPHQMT

For `CC(=O)N1CCN(c2ccc(OC[C@H]3CO[C@](Cn4ccnc4)(c4ccc(Cl)cc4Cl)O3)cc2)CC1`, the molecule was called inactive in experiment [1].

Consider `Cc1ccc(C)c(OCCCC(C)(C)C(=O)O)c1`, for which the max response was 26.9% and -2.09% in [2]; 4.23% and -4.48% in experiment [4]; 1.18% (inactive) and -8.41% (inactive) in [5]. Also, the call in [3] and in [1] was inactive. Further, the activity change % (negative = inhibition) in [6] is -13.4% (inactive) and -13.2% (inactive). In experiment [7], the Potency entry was “inactive”.

In the case of `CC1(C)CCC(C)(C)c2cc(NC(=O)c3ccc(C(=O)O)cc3)ccc21`, the Potency entry in experiment [7] is “inactive”.

For `N[C@@H](Cc1cc(I)c(Oc2cc(I)c(O)c(I)c2)c(I)c1)C(=O)O`, the result in experiment [8], in experiment [9] and in experiment [3] was inactive. Also, in [2], the max response was -7.79%. The Potency result in [7] and in experiment [10] was “inactive” each time.

For `O=c1c(O)c(-c2ccc(O)cc2O)oc2cc(O)cc(O)c12`, the call in experiment [8], in experiment [9] and in experiment [1] was inactive. Besides, the Potency in experiment [7] is 3.16 µM (active).

For `O=C(O)c1cccnc1Nc1cccc(C(F)(F)F)c1`, the Potency entry in [7] was “inactive”.

Consider `CC1(C)NC(=O)N(c2ccc([N+](=O)[O-])c(C(F)(F)F)c2)C1=O`, for which the result in experiment [8], in [9], in experiment [3] and in experiment [1] was inactive. In addition, the max response was 13.6% in experiment [2], -4.34% in experiment [4] and 1.48% (inactive) in [5]. In experiment [7], the Potency entry was “inactive”.

For `O=C1c2c(O)cc(O)cc2OC(c2ccc(O)c(O)c2)C1O` (stereo unspecified), in [7], the Potency result was “inactive”.

Turning to `COc1c2occc2cc2ccc(=O)oc12`, the outcome in experiment [8], in [9], in [3] and in experiment [1] was inactive. The max response is -1.38% in [2]; 0.567% and -6.27% in experiment [4]; 1.26% (inactive) and 12.5% (inactive) in experiment [5]. The activity change % (negative = inhibition) in [6] is 4.14% (inactive) and -14.9% (inactive). In addition, the Potency entry in experiment [7] is “inactive”.

With `CCCCC(CC)COC(=O)C(C#N)=C(c1ccccc1)c1ccccc1` (stereo unspecified), the outcome in experiment [8] and in experiment [9] was inactive. Also, the max response was -18.7% in experiment [4] and -7.69% (inactive) in experiment [5]. The activity change % (negative = inhibition) in [6] was -9.58% (inactive). In addition, the Potency result in experiment [7] is “inactive”.

Take `CCCCc1ccc2nc(NC(=O)OC)[nH]c2c1`: the Potency result in experiment [7] was “inactive”.

For `CCCc1cc(=O)[nH]c(=S)[nH]1`, the max response in experiment [2] is 3.33% and 11.8%; in experiment [4], 2.58% and 1.92%; in [5] it was 3.88% (inactive) and 3.79% (inactive). Besides, the molecule was called inactive in experiment [3] and in [1]. The activity change % (negative = inhibition) in [6] was 8.46% (inactive). Also, the Potency result in experiment [7] and in experiment [10] was “inactive” each time.

For the molecule `COC(=O)[C@H](Cc1ccccc1)NC(=O)[C@@H](N)CC(=O)O` (H-Asp-Phe-OMe), the max response in [2] is 3.6% and 1.05%; in [4], 2.63% and 8.92%; in experiment [5] it was 1.69% (inactive) and -7.67% (inactive). The result in [3] and in experiment [1] was inactive. Moreover, the activity change % (negative = inhibition) in experiment [6] is 6.56% (inactive) and 1.22% (inactive). In addition, the Potency result in experiment [7] is “inactive”.

In the case of `Clc1ccc(C(Cn2ccnc2)OCc2c(Cl)cccc2Cl)c(Cl)c1` (stereo unspecified), the Potency in [7] is 7.94 µM (active).

With `Nc1nc(Cl)nc2c1ncn2[C@H]1C[C@H](O)[C@@H](CO)O1`, the molecule was classed as inactive in experiment [8], in experiment [9] and in experiment [1]. Further, the max response in [4] is 5.76%; in [5], -2.35% (inactive). In experiment [6], the activity change % (negative = inhibition) is -1.32% (inactive). In [7], the Potency result is “inactive”.

Take `c1ccc2[nH]c(-c3cscn3)nc2c1`: the molecule was called inactive in [8], in experiment [9], in [3] and in experiment [1]. The max response was 8.2% and -19.9% in [2]; -4.89% and -3.75% in [4]; 14% (inactive) and 3.02% (inactive) in [5]. The activity change % (negative = inhibition) in experiment [6] was -27.5% (inactive). Besides, the Potency result in experiment [7] was “inactive”.

In the case of `Nc1cccc2c1CN(C1CCC(=O)NC1=O)C2=O` (stereo unspecified), the Potency entry in experiment [7] was “inactive”.

Regarding `CN(C)c1ccc2nc3ccc(=[N+](C)C)cc-3sc2c1`, the call in experiment [1] was inactive. Further, the results for the max response in experiment [4] and in [5] were -22.9% and -3.23% (inactive), respectively. Besides, the activity change % (negative = inhibition) in experiment [6] was 20.5% (inactive). The Potency result in experiment [7] was “inactive”.

For `Cc1cc(O)c2c(c1)C(=O)c1cc(O)cc(O)c1C2=O`, in experiment [1], the call was inactive. The max response is 1.07% in experiment [4] and -11.8% (inactive) in experiment [5]. Besides, the activity change % (negative = inhibition) in experiment [6] was -22% (inactive).

As for `CNC[C@H](O)c1ccc(O)c(O)c1`, the result in experiment [8], in [9], in [3] and in [1] was inactive. Besides, the max response in [2] is -11.1%; in experiment [4], -9.39%; in experiment [5], -4.11% (inactive). Further, the Potency entry in experiment [7] and in experiment [10] was “inactive” in each case.
